Laboratory results: paper PMC7862700, “An all-to-all approach to the identification of sequence-specific readers for epigenetic DNA modifications on cytosine”

How the values were obtained:
Assay in all cases: DAPPL (digital affinity profiling via proximity ligation, sequencing); 10 mM Tris-HCl pH 7.5, 50 mM NaCl, 1 mM DTT, 4% glycerol, room temperature, 30 min; GST-TFs on glutathione beads, 16-mer random dsDNA library, 0.1% formaldehyde crosslink after washing; high values mean tight binding
Conditions in all cases: protein: recombinant; tags: N-terminal GST; dsDNA, one strand shown
ELK1 = target: T1, ELK1 (Homo sapiens, UniProt P19419 1-428)
T1 sequence: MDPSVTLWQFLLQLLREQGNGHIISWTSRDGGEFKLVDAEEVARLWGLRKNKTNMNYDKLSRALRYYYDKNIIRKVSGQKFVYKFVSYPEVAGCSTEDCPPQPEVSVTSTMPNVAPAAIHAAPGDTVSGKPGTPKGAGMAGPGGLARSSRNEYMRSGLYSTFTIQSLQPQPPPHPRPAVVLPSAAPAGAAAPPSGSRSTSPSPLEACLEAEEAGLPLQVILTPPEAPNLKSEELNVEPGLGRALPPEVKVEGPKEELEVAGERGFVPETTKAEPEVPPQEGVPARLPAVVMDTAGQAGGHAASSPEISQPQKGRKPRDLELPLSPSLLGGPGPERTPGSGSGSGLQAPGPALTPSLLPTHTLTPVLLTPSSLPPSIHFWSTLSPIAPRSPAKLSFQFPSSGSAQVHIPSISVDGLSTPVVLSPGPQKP
Procedure, shortened: (§1)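 Human transcription factors fused to GST were expressed in yeast, captured on glutathione beads, given DNA barcodes and pooled with a GST-only negative control. Pools were incubated with 200 nmole of a 16-mer random double-stranded DNA library in Tris/NaCl/DTT/glycerol buffer at room temperature for 30 min. They were then washed, crosslinked with 0.1% formaldehyde, proximity-ligated (BsaI/T4 ligase, 1 h, 37 °C), PCR-amplified and sequenced on an Illumina NextSeq500. Binding signal is each 6-mer's read frequency for a factor divided by its frequency for the GST control.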

GABPA = target: T2, GABPA (Homo sapiens, UniProt Q06546 1-454)
T2 sequence: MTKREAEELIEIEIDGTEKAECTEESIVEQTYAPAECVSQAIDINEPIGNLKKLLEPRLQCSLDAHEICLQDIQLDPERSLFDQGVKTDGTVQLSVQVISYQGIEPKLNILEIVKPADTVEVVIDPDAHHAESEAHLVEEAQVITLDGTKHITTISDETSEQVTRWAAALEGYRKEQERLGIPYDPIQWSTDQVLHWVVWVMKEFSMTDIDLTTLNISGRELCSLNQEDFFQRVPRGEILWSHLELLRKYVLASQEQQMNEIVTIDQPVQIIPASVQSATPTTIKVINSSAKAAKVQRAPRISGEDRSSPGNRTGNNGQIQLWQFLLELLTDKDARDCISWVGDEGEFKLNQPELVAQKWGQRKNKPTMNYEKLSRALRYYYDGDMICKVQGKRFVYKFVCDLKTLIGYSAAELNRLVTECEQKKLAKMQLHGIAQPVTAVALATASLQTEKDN
Procedure, shortened: as §1

ERG = target: T3, ERG (Homo sapiens, UniProt P11308 1-479)
T3 sequence: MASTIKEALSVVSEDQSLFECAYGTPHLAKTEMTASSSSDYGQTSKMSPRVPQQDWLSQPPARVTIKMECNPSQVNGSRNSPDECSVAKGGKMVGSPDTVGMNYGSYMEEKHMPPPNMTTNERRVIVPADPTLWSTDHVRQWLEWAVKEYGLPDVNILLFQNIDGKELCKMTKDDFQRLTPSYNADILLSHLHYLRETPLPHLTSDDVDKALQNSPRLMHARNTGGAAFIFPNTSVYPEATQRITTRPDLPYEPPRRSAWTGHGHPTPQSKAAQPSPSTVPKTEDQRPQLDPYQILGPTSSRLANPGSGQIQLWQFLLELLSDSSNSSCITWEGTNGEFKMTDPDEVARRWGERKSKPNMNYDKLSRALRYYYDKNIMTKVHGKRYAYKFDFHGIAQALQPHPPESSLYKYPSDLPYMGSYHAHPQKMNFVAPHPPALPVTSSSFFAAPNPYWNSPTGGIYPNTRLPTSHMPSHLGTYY
Procedure, shortened: as §1

ELF1 = ELF1 (Homo sapiens, UniProt P32519 1-619)
ELF1, sequence (P32519 whole entry): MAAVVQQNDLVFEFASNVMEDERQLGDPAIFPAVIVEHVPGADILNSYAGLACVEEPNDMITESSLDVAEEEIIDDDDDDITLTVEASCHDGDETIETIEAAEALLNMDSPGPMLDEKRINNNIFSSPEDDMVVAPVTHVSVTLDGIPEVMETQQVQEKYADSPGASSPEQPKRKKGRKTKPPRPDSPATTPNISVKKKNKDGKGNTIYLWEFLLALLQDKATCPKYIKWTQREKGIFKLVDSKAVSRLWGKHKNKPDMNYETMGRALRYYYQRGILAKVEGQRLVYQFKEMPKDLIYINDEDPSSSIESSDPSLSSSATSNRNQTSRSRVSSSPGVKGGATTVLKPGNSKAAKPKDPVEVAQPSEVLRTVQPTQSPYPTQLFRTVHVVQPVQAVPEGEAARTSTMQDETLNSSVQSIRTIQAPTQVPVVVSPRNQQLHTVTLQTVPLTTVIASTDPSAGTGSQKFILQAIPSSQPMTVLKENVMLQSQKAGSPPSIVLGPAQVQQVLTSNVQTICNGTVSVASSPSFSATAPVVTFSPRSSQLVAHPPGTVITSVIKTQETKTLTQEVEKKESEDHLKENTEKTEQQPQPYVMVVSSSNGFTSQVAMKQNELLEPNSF
Procedure, shortened: as §1

EHF = target: T4, EHF (Homo sapiens, UniProt Q9NZC4 1-300)
T4 sequence: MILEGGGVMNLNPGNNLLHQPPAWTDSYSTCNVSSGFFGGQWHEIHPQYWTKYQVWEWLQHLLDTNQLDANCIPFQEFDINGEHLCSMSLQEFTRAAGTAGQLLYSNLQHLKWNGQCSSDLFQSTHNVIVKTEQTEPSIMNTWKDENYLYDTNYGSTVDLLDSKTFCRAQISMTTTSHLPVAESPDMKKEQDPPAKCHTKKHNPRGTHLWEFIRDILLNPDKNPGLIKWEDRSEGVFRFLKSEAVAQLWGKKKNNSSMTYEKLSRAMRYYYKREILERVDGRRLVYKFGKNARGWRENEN
Procedure, shortened: as §1

SPIB = SPIB (Homo sapiens, UniProt Q01892 1-262)
SPIB, sequence (Q01892 whole entry): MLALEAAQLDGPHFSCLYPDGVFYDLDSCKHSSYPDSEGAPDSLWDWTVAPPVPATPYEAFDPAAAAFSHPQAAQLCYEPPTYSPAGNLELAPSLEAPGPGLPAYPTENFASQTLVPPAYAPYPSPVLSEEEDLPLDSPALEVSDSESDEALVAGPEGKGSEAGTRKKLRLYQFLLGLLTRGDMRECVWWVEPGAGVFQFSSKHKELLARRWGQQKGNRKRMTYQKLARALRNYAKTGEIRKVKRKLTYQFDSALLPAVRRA
Procedure, shortened: as §1

FEV = target: T5, FEV (Homo sapiens, UniProt Q99581 1-238)
T5 sequence: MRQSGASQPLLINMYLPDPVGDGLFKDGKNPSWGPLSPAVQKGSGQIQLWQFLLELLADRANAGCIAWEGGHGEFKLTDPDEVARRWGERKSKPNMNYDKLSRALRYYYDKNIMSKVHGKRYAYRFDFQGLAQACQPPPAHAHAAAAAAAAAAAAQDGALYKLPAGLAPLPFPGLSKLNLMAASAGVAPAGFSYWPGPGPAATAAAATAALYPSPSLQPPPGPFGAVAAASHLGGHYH
Procedure, shortened: as §1

ETV5 = ETV5 (Homo sapiens, UniProt P41161 1-510)
ETV5, sequence (P41161 whole entry): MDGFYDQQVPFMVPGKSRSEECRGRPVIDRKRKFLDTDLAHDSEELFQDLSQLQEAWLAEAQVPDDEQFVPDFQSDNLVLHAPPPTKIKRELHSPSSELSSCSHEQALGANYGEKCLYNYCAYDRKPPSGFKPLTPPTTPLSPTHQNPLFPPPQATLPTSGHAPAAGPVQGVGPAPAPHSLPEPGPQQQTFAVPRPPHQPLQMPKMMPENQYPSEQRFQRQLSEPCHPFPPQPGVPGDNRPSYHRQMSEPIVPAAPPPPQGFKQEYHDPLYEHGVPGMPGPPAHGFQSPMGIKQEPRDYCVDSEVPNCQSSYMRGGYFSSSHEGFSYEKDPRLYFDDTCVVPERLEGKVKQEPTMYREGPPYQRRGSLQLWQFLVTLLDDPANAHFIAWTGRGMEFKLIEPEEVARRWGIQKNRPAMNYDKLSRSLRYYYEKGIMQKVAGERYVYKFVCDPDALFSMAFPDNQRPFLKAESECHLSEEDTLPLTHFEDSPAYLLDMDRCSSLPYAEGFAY
Procedure, shortened: as §1

ELF4 = ELF4 (Homo sapiens, UniProt Q99607 1-663)
ELF4, sequence (Q99607 whole entry): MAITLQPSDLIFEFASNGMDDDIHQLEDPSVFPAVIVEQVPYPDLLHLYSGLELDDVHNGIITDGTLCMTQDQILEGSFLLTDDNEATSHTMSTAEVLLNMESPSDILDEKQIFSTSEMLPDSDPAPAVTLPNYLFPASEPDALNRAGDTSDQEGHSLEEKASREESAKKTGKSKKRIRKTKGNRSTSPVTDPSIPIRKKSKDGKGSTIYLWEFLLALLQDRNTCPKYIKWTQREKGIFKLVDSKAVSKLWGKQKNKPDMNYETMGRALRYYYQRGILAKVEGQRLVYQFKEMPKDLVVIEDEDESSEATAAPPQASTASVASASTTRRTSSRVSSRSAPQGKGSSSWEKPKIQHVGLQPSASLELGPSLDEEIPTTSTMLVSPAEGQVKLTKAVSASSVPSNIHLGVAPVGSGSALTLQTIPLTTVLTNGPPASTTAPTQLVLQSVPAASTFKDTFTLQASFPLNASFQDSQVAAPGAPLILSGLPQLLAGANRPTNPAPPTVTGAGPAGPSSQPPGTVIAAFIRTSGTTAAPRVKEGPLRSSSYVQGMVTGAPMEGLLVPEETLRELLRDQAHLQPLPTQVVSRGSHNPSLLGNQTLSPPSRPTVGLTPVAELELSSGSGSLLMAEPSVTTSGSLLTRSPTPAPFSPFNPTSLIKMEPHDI
Procedure, shortened: as §1

ELK4 = target: T6, ELK4 (Homo sapiens, UniProt P28324-2 1-405)
T6 sequence: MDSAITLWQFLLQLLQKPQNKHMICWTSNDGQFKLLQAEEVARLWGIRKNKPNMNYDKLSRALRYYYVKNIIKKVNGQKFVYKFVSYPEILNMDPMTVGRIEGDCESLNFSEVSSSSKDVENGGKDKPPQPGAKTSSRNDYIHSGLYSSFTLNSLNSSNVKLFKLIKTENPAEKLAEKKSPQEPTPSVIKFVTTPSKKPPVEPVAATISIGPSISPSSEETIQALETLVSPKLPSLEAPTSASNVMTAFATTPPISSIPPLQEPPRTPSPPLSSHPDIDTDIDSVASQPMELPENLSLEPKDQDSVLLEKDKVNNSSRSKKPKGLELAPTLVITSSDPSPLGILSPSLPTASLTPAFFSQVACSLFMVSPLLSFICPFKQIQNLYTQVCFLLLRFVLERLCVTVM
Procedure, shortened: as §1

ELF3 = target: T7, ELF3 (Homo sapiens, UniProt P78545 1-371)
T7 sequence: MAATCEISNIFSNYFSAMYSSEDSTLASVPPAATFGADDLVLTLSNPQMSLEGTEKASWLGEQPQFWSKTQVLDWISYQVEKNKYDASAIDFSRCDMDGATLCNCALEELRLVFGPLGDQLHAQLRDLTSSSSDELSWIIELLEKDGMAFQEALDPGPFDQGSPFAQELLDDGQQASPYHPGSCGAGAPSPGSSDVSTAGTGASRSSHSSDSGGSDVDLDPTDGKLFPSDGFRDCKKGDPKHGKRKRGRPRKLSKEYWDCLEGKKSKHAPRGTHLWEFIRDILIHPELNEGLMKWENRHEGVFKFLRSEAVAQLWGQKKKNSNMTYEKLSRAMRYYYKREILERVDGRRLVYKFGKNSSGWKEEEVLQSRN
Procedure, shortened: as §1

ETV1 = ETV1 (Homo sapiens, UniProt P50549 1-477)
ETV1, sequence (P50549 whole entry): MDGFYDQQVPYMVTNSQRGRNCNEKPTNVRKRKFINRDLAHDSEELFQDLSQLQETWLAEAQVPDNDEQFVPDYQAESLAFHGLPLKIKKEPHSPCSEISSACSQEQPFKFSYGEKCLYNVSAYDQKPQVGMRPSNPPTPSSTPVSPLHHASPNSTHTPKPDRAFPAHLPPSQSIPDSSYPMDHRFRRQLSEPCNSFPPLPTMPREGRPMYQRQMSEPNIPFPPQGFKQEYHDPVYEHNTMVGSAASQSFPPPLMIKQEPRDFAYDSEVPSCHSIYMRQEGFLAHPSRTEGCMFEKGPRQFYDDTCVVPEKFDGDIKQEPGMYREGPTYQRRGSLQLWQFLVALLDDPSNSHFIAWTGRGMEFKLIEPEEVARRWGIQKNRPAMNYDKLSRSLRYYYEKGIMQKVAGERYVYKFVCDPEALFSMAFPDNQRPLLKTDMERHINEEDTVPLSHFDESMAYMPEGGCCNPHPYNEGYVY
Procedure, shortened: as §1

ETV3L = target: T8, ETV3L (Homo sapiens, UniProt Q6ZN32 1-361)
T8 sequence: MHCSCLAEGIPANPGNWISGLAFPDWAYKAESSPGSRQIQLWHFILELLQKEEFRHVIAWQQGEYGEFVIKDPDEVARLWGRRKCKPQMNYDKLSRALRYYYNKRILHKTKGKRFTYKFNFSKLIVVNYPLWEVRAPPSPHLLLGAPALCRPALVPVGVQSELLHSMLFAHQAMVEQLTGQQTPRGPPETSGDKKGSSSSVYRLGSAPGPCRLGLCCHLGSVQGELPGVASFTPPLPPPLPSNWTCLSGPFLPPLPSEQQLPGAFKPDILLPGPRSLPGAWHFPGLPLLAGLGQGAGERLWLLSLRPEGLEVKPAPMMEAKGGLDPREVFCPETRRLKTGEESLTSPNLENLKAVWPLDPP
Procedure, shortened: as §1

ETS2 = target: T9, ETS2 (Homo sapiens, UniProt P15036 1-469)
T9 sequence: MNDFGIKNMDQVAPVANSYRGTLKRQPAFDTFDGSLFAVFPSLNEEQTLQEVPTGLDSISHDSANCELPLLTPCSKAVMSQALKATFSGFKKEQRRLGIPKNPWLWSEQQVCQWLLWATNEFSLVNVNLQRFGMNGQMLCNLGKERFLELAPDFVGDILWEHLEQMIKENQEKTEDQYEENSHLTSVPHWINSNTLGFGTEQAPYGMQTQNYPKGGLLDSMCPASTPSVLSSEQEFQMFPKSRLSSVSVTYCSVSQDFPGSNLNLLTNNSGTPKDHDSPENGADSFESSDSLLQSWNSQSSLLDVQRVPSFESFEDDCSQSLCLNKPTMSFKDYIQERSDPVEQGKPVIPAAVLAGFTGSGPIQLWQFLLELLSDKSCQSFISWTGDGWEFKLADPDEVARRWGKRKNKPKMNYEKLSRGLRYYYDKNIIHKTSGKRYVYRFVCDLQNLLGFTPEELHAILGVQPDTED
Procedure, shortened: as §1

SPDEF = target: T10, SPDEF (Homo sapiens, UniProt O95238 1-335)
T10 sequence: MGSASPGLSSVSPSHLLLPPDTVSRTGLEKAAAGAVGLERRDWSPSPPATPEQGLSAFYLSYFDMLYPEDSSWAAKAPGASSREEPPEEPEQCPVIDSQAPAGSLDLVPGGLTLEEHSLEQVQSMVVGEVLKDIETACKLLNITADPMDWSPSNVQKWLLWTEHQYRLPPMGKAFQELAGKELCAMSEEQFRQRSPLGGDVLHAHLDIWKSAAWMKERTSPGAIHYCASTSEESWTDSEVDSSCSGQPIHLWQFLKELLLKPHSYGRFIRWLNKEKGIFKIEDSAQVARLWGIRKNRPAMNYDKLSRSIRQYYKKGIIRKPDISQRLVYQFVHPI
Procedure, shortened: as §1

ETV7 = target: T11, ETV7 (Homo sapiens, UniProt Q9Y603 1-341)
T11 sequence: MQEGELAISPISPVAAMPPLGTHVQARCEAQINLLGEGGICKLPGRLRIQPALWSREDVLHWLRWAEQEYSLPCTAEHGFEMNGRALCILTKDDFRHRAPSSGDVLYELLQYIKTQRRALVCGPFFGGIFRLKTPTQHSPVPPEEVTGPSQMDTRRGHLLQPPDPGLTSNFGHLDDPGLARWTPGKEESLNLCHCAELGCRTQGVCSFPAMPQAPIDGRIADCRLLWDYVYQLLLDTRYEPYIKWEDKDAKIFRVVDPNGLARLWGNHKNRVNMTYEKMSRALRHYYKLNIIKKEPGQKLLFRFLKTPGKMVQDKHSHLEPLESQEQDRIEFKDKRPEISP
Procedure, shortened: as §1

ETV6 = ETV6 (Homo sapiens, UniProt P41212 1-452)
ETV6, sequence (P41212 whole entry): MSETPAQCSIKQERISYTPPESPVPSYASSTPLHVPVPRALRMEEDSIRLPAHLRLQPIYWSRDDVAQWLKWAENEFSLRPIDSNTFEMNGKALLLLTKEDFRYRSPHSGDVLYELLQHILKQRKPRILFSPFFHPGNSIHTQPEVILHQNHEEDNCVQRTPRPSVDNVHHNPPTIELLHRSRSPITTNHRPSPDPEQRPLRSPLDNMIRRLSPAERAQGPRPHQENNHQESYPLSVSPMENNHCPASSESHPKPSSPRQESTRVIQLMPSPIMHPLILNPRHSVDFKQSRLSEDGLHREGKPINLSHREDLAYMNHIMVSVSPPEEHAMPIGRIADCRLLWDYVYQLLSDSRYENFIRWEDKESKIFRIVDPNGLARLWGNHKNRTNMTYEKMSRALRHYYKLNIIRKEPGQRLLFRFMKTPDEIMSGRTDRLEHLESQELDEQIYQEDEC
Procedure, shortened: as §1

GCAGCT
binding signal (ELK1): 1.04 fold enrichment (6-mer frequency, TF over GST control)
binding signal (GABPA): 1.07 fold enrichment (6-mer frequency, TF over GST control)
binding signal (ERG): 1.02 fold enrichment (6-mer frequency, TF over GST control)
binding signal (ELF1): 1.06 fold enrichment (6-mer frequency, TF over GST control)
binding signal (EHF): 1.03 fold enrichment (6-mer frequency, TF over GST control)
binding signal (SPIB): 1.01 fold enrichment (6-mer frequency, TF over GST control)
binding signal (FEV): 1.09 fold enrichment (6-mer frequency, TF over GST control)
binding signal (ETV5): 1.08 fold enrichment (6-mer frequency, TF over GST control)
binding signal (ELF4): 1.06 fold enrichment (6-mer frequency, TF over GST control)
binding signal (ELK4): 1.08 fold enrichment (6-mer frequency, TF over GST control)
binding signal (ELF3): 1.07 fold enrichment (6-mer frequency, TF over GST control)
binding signal (ETV1): 1.13 fold enrichment (6-mer frequency, TF over GST control)
binding signal (ETV3L): 1.08 fold enrichment (6-mer frequency, TF over GST control)
binding signal (ETS2): 1.08 fold enrichment (6-mer frequency, TF over GST control)
binding signal (SPDEF): 1.06 fold enrichment (6-mer frequency, TF over GST control)
binding signal (ETV7): 1.11 fold enrichment (6-mer frequency, TF over GST control)
binding signal (ETV6): 1.06 fold enrichment (6-mer frequency, TF over GST control)
